According to the supplement of paper PMC6658780:
Where a name gives a salt, the structure may show the parent alone. ± gives the standard deviation of the averaged measurements.

Tested on: Escherichia coli ATCC BAA-2469
Experiment: percent growth inhibition of drug alone vs DMSO control; higher = more growth inhibition
Conditions: antibiotic (0.125x MIC): none (0.1% DMSO); 7 µM
Experimental: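 Prestwick drugs tested at 20 uM and 7 uM with an antibiotic at 0.125x MIC (16 mg/L when MIC >128 mg/L) against E. coli ATCC BAA-2469 (NDM-1) in CAMHB, 384-well plates, duplicate runs. Percent growth inhibition was computed from OD600 (24 h minus 0 h) relative to DMSO wells. Drug + DMSO-only wells are also given. […]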

`O=C([O-])c1ccccc1-c1c2cc(Br)c(=O)cc-2oc2[c]([Hg+])c([O-])c(Br)cc12.[Na+].[Na+].[OH-]` [Merbromin] and `O=C(CCCN1CCC2(CC1)C(=O)NCN2c1ccccc1)c1ccc(F)cc1` [Spiperone] are within error of each other in “percent growth inhibition of drug alone” value: 0.201 ± 1.7% for the first, 3 ± 1.4% for the second.

Compared with `NCC1(CC(=O)O)CCCCC1` [Gabapentin], `CN1[C@@H]2CC[C@H]1C[C@@H](OC(=O)C(CO)c1ccccc1)C2` (some centres not stated) [Atropine sulfate monohydrate] is higher in “percent growth inhibition of drug alone” value: -0.379 ± 0.84% for the first, 1.11 ± 0.46% for the second.

Compared with `Oc1cc(Cl)ccc1Oc1ccc(Cl)cc1Cl` [Triclosan], `C[C@]12CC[C@H](O)C[C@@H]1CC[C@@H]1[C@@H]2CC[C@]2(C)C(=O)CC[C@@H]12` [Epiandrosterone] is lower in “percent growth inhibition of drug alone” value: 103 ± 3.2% for the first, -0.756 ± 0.88% for the second.

Same assay, conditions: antibiotic (0.125x MIC): none (0.1% DMSO); 20 µM

First: O=C([O-])c1ccccc1-c1c2cc(Br)c(=O)cc-2oc2[c]([Hg+])c([O-])c(Br)cc12.[Na+].[Na+].[OH-] [Merbromin]
Second: O=C(CCCN1CCC2(CC1)C(=O)NCN2c1ccccc1)c1ccc(F)cc1 [Spiperone]
The “percent growth inhibition of drug alone” value of the first is higher: 38.2 ± 18% for the first, 2.07 ± 2.2% for the second.

Compared with `NCC1(CC(=O)O)CCCCC1` [Gabapentin], `CN1[C@@H]2CC[C@H]1C[C@@H](OC(=O)C(CO)c1ccccc1)C2` (some centres not stated) [Atropine sulfate monohydrate] is higher in “percent growth inhibition of drug alone” value: -1.41 ± 0.8% for the first, -0.0722 ± 0.38% for the second.

First: Oc1cc(Cl)ccc1Oc1ccc(Cl)cc1Cl [Triclosan]
Second: C[C@]12CC[C@H](O)C[C@@H]1CC[C@@H]1[C@@H]2CC[C@]2(C)C(=O)CC[C@@H]12 [Epiandrosterone]
The “percent growth inhibition of drug alone” value of the first is higher: 107 ± 2.6% for the first, 1.48 ± 2.3% for the second.
